Measurements from PubChem BioAssay (EPA / NIEHS).
“And” between values parts separate entries of the source, which are not always exact repeats. Identical values can stand only once. The source holds several records for some structures; these can differ, active in one and inactive in another. The source made the active and inactive calls. The calls were made as follows: active = hit-call score of the fitted dose curve at least 0.9, where 1 is the maximum; inactive = score below 0.9.

Assays:
[1] = read-out: Macrophage colony-stimulating factor (MCSF), CSF1 (gene 1435); test: BSK_hDFCGF_MCSF: BioMAP Diversity Plus: hDFCGF Assay for Macrophage colony-stimulating factor (MCSF) Biomarker Activity (AID 2283060); details: primary human foreskin fibroblasts; actives raise or lower the signal
Procedure, shortened: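 M-CSF levels read by ELISA at 24 h post-dosing in human skin fibroblasts. Parallel cultures stained with SRB assessed cytotoxicity at the same time point; response fitted in both directions against the DMSO baseline.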

[2] = BSK_hDFCGF_SRB: Viability Assessment in the BioMAP Diversity Plus: hDFCGF Assay (AID 2283061); details: primary human foreskin fibroblasts;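 also: cells exposed to compound for 24 h before the read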
Procedure, shortened: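 Viability was read as total protein: after 10% TCA fixation, wells were stained with 0.1% sulforhodamine B and read at 560 nm. Primary human foreskin fibroblasts were dosed for 24 h, with bidirectional fitting versus DMSO.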

[3] = read-out: TIMP metallopeptidase inhibitor 1 (TIMP1), TIMP1 (gene 7076); test: BSK_hDFCGF_TIMP1: BioMAP Diversity Plus: hDFCGF Assay for TIMP metallopeptidase inhibitor 1 (TIMP1) Biomarker Activity (AID 2283062); details: primary human foreskin fibroblasts; actives raise or lower the signal
Procedure, shortened: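 TIMP-1 measured by ELISA 24 h after chemical dosing of primary human skin fibroblasts, with gain or loss fitted relative to DMSO. Parallel SRB staining (560 nm) monitored overt cytotoxicity.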

[4] = read-out: Monokine induced gamma interferon (MIG), CXCL9 (gene 4283); test: BSK_hDFCGF_MIG: BioMAP Diversity Plus: hDFCGF Assay for Monokine induced gamma interferon (MIG) Biomarker Activity (AID 2283063); details: primary human foreskin fibroblasts; actives raise or lower the signal
Procedure, shortened: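 Human primary foreskin fibroblasts in the hDFCGF system, exposed to test chemical for 24 h; MIG measured by ELISA. Bidirectional curve fitting against DMSO negative control as activity baseline.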

[5] = read-out: Matrix Metallopeptidase 1 (MMP1), MMP1 (gene 4312); test: BSK_hDFCGF_MMP1: BioMAP Diversity Plus: hDFCGF Assay for Matrix Metallopeptidase 1 (MMP1) Biomarker Activity (AID 2283064); details: primary human foreskin fibroblasts; actives raise or lower the signal
Procedure, shortened: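 ELISA read-out of MMP1 from human foreskin fibroblasts (primary skin cells), 24 h post-dose. Gain or loss of signal was fitted bidirectionally versus DMSO negative control; cytotoxicity was checked by SRB in parallel cultures.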

[6] = read-out: Vascular cell adhesion molecule 1 (VCAM1), VCAM1 (gene 7412); test: BSK_hDFCGF_VCAM1: BioMAP Diversity Plus: hDFCGF Assay for Vascular cell adhesion molecule 1 (VCAM1) Biomarker Activity (AID 2283065); details: primary human foreskin fibroblasts; actives raise or lower the signal;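 as to AC50: VCAM-1 protein level quantified by ELISA after 24 h chemical exposure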
Procedure, shortened: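 ELISA readout of VCAM-1 on human dermal fibroblast primary cultures, 24 h after chemical exposure. Gain or loss of signal fitted in both directions against DMSO baseline.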

[7] = read-out: Plasminogen activator inhibitor-1 (PAI1), SERPINE1 (gene 5054); test: BSK_hDFCGF_PAI1: BioMAP Diversity Plus: hDFCGF Assay for Plasminogen activator inhibitor-1 (PAI1) Biomarker Activity (AID 2283066); details: primary human foreskin fibroblasts; actives raise or lower the signal
Procedure, shortened: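 PAI-1 levels in human dermal foreskin fibroblasts were quantified by ELISA 24 h after dosing, with gain or loss analysed against DMSO. Overt cytotoxicity was checked by sulforhodamine B total-protein staining in parallel cultures.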

[8] = read-out: Intercellular Adhesion Molecule 1 (ICAM1), ICAM1 (gene 3383); test: BSK_KF3CT_ICAM1: BioMAP Diversity Plus: KF3CT Assay for Intercellular Adhesion Molecule 1 (ICAM1) Biomarker Activity (AID 2283067); details: primary human keratinocytes with fibroblasts; actives raise or lower the signal
Procedure, shortened: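 Cell-surface ICAM-1 was measured by ELISA 24 h after dosing primary human skin keratinocytes co-cultured with fibroblasts. Parallel SRB staining tracked overt cytotoxicity. Gain or loss of signal was fitted relative to DMSO.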

[9] = read-out: Interferon-gamma inducible Protein 10 (IP10), CXCL10 (gene 3627); test: BSK_KF3CT_IP10: BioMAP Diversity Plus: KF3CT Assay for Interferon-gamma inducible Protein 10 (IP10) Biomarker Activity (AID 2283068); details: primary human keratinocytes with fibroblasts; actives raise or lower the signal
Procedure, shortened: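 Signal is secreted/surface IP-10 by ELISA in a human primary skin co-culture of keratinocytes and foreskin fibroblasts, taken 24 h post-dosing; DMSO served as negative control.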

[10] = BSK_KF3CT_SRB: Viability Assessment in the BioMAP Diversity Plus: KF3CT Assay (AID 2283069); details: primary human keratinocytes with fibroblasts;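 also: read 24 h after compound addition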
Procedure, shortened: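 SRB read-out at 560 nm (0.1% stain, TCA-fixed cells) gauges overt cytotoxicity in a human skin keratinocyte–fibroblast co-culture 24 h post-dosing. Signal change was fitted bidirectionally relative to DMSO control.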

[11] = read-out: TIMP metallopeptidase inhibitor 2 (TIMP2), TIMP2 (gene 7077); test: BSK_KF3CT_TIMP2: BioMAP Diversity Plus: KF3CT Assay for TIMP metallopeptidase inhibitor 2 (TIMP2) Biomarker Activity (AID 2283071); details: primary human keratinocytes with fibroblasts; actives raise or lower the signal
Procedure, shortened: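 TIMP-2 measured by ELISA at 24 h in human keratinocyte/fibroblast primary co-cultures exposed to chemicals. Both increases and decreases were fitted against DMSO. Parallel cultures were stained with SRB for total protein as an overt-cytotoxicity check.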

[12] = read-out: C-C motif chemokine 2 (Homo sapiens) (UniProt P13500); test: BSK_KF3CT_MCP1: BioMAP Diversity Plus: KF3CT Assay for Monocyte Chemoattractant Protein 1 (MCP1/CCL2) Biomarker Activity (AID 2283073); details: primary human keratinocytes with fibroblasts; actives raise or lower the signal
Procedure, shortened: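 ELISA read-out of MCP-1, 24 h post-dose, in primary human skin keratinocytes co-cultured with fibroblasts. Parallel SRB staining monitors cytotoxicity; changes fitted both directions relative to DMSO.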

[13] = read-out: Matrix Metallopeptidase 9 (MMP9), MMP9 (gene 4318); test: BSK_KF3CT_MMP9: BioMAP Diversity Plus: KF3CT Assay for Matrix Metallopeptidase 9 (MMP9) Biomarker Activity (AID 2283074); details: primary human keratinocytes with fibroblasts; actives raise or lower the signal;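 as to AC50: MMP9 protein level quantified by ELISA in the co-culture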
Procedure, shortened: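 ELISA read-out of MMP-9 at 24 h post-dosing in a co-culture of human skin keratinocytes and foreskin fibroblasts. Gain or loss of signal was fitted in both directions against DMSO.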

[14] = read-out: urokinase plasminogen activator (uPA), PLAU (gene 5328); test: BSK_KF3CT_uPA: BioMAP Diversity Plus: KF3CT Assay for urokinase plasminogen activator (uPA) Biomarker Activity (AID 2283075); details: primary human keratinocytes with fibroblasts; actives raise or lower the signal
Procedure, shortened: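 Skin co-culture (keratinocytes + foreskin fibroblasts), human primary; 24 h post-dose; uPA by ELISA; gain/loss fit vs DMSO baseline.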

[15] = read-out: CD40, CD40 (gene 958); test: BSK_LPS_CD40: BioMAP Diversity Plus: LPS Assay for CD40 Biomarker Activity (AID 2283076); details: primary human HUVEC with PBMC; actives raise or lower the signal
Procedure, shortened: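 In the LPS system of human endothelial cells with peripheral blood mononuclear cells, CD40 levels were read by ELISA 24 h post-treatment. Signal changes in either direction were fitted against the DMSO baseline, with parallel SRB protein staining.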

[16] = read-out: E-selectin (Homo sapiens) (UniProt P16581); test: BSK_LPS_Eselectin: BioMAP Diversity Plus: LPS Assay for Eselectin Biomarker Activity (AID 2283077); details: primary human HUVEC with PBMC; actives raise or lower the signal
Procedure, shortened: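 E-selectin ELISA on LPS-stimulated endothelial cell/PBMC co-cultures, read 24 h post-treatment; gains and losses fitted against DMSO. Parallel SRB staining (0.1% SRB after 10% TCA fixation, 560 nm) flags overt cytotoxicity.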

[17] = BSK_LPS_SRB: Viability Assessment in the BioMAP Diversity Plus: LPS Assay (AID 2283079); details: primary human HUVEC with PBMC;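 also: total protein by sulforhodamine B absorbance as a cytotoxicity measure; measured one day after compound addition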
Procedure, shortened: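 SRB viability endpoint: cells fixed with 10% TCA, stained with 0.1% SRB, read at 560 nm, 24 h post-dose. HUVEC/PBMC co-culture; signal change in either direction scored relative to DMSO.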

[18] = read-out: Interleukin-1 alpha (IL1a), IL1A (gene 3552); test: BSK_KF3CT_IL1a: BioMAP Diversity Plus: KF3CT Assay for Interleukin-1 alpha (IL1a) Biomarker Activity (AID 2283070); details: primary human keratinocytes with fibroblasts; actives raise or lower the signal
Procedure, shortened: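 Primary skin co-culture (keratinocytes, foreskin fibroblasts), 24 h exposure; ELISA for IL-1a; bidirectional curve fit vs DMSO.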

[19] = read-out: Transforming growth factor beta 1 (TGFb1), TGFB1 (gene 7040); test: BSK_KF3CT_TGFb1: BioMAP Diversity Plus: KF3CT Assay for Transforming growth factor beta 1 (TGFb1) Biomarker Activity (AID 2283072); details: primary human keratinocytes with fibroblasts; actives raise or lower the signal
Procedure, shortened: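 ELISA quantifies TGF-b1 at 24 h post-dose in a primary human skin co-culture of keratinocytes and fibroblasts, with gain or loss judged against DMSO. Parallel SRB total-protein staining flags overt cytotoxicity.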

Measured: AC50

E-selectin (Homo sapiens), sequence (P16581 whole entry, looked up): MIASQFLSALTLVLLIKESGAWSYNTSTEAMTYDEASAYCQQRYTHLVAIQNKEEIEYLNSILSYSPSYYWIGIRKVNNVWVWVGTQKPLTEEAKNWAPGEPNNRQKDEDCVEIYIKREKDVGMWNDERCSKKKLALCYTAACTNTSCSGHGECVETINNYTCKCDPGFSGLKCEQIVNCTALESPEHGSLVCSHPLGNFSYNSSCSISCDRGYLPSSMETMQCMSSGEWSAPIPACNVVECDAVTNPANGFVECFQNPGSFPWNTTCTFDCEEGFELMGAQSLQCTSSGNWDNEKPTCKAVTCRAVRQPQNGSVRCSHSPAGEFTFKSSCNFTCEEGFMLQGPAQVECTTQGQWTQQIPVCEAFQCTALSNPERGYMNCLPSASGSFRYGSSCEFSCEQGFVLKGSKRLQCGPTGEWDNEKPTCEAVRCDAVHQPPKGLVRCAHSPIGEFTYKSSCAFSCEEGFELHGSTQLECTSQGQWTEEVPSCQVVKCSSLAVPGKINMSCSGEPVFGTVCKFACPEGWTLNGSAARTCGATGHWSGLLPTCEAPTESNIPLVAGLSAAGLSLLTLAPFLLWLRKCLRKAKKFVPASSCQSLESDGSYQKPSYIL

O=C(O)C(F)(F)C(F)(F)C(F)(F)C(F)(F)C(F)(F)C(F)(F)C(F)(F)C(F)(F)C(F)(F)C(F)F
active: [1] 11 µM | [2] 54 µM and 7.25 µM | [4] 9.87 µM and 5.95 µM | [6] 15.3 µM and 5.95 µM | [7] 45.6 µM and 46 µM | [9] 27.6 µM and 23.7 µM | [10] 52.4 µM and 49.3 µM | [11] 42.2 µM | [12] 30 µM and 11.4 µM | [13] 16.2 µM and 12.5 µM | [14] 47.5 µM and 54.1 µM | [15] 24.9 µM and 41.6 µM | [16] 58.3 µM | [17] 46.9 µM and 55 µM
inactive: [1] | [3] | [5] | [8] | [11] | [16]

O=S(=O)(OCC(F)F)C(F)(F)F
active: [7] 1.42 µM
inactive: [1] | [2] | [3] | [4] | [5] | [6] | [7] | [8] | [9] | [10] | [18] | [11] | [12] | [13] | [14] | [15] | [16] | [17]

OCC(F)(F)C(F)(F)C(F)(F)C(F)(F)C(F)(F)C(F)(F)F
inactive: [2] | [3] | [4] | [5] | [7] | [8] | [10] | [18] | [11] | [12] | [13] | [14] | [15] | [16] | [17]
active: [1] 48.6 µM and 49.4 µM | [2] 45.4 µM | [5] 49.3 µM | [6] 54.6 µM and 46 µM | [7] 47.6 µM

CCc1ccc(C(c2ccc(CC)cc2)C(Cl)Cl)cc1
active: [1] 26 µM | [2] 13.8 µM | [3] 20 µM | [4] 31.8 µM | [5] 30.1 µM | [6] 14.2 µM | [7] 12.3 µM | [9] 13.6 µM | [10] 29.2 µM | [18] 20 µM | [11] 13 µM | [19] 20 µM | [12] 10.1 µM | [13] 11.9 µM | [15] 14.2 µM | [17] 25.1 µM
inactive: [8] | [14] | [16]

C=C(C)C(=O)OCC(F)(F)C(F)(F)C(F)(F)C(F)(F)C(F)(F)C(F)(F)C(F)(F)F
inactive: [1] | [2] | [3] | [4] | [5] | [6] | [7] | [8] | [10] | [18] | [11] | [12] | [13] | [14] | [15] | [16] | [17]
active: [2] 1.4 µM | [16] 0.0306 µM
